High-throughput results deposited in PubChem by National Center for Advancing Translational Sciences (NCATS).
TRHR enhancer – allosterically enhances the human TRH receptor; enhancement, % at 2 µM; P34981; 360,000 tested, 0.66% active; TRHR cells, fluo-8 calcium fluorescence, EC20 TRH enhancement; in the data active means enhancement above about 30%; further: 0% is about no effect
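Enhancer read-out: after compound pinning and an initial kinetic agonist-mode read, an EC20 of TRH (10 nM final) was injected and fluo-8 calcium signal (Ex 480/Em 530) followed at 1 s/cycle for 100 cycles in TRHR-expressing cells.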
D1 antag – human D1 dopamine receptor antagonism; 360,000 tested, 3.2% active; activity change, negative = inhibition, % at 10 µM; AID 504652; HEK293 TREx D1 cells, calcium flux, dopamine EC80; hits give low values; in the data active means activity change below about -30%; further: on the % scale 0 is the no-effect control and ±100 the full control effect
Target sequence (P21728 whole entry, looked up): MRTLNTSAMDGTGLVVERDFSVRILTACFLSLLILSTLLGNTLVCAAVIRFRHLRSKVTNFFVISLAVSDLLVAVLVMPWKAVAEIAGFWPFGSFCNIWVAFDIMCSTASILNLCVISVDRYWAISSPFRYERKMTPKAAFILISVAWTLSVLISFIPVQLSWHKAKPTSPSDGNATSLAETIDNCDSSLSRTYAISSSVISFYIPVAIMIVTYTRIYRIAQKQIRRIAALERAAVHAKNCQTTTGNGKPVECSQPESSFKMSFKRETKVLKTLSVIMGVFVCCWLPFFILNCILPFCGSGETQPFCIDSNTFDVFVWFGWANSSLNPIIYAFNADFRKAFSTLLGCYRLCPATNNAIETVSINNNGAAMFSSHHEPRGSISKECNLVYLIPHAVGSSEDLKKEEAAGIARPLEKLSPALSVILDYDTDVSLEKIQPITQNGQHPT
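Inducible Hek293 Trex D1 cells (tetracycline, overnight, 30 C). Calcium dye 30–90 min RT. Antagonist mode: EC80 dopamine added after 180 s compound read.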
D1 ag – agonists of human D1 dopamine receptor; HEK293 T-REx D1 cells, calcium flux, agonist mode; activation, % at 2 µM; P21728; AID 504660; 360,000 tested, 1% active; further: 0% is about no effect
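Agonism was scored from calcium flux recorded over 180 s (1 read/s) after pintool compound addition, following a 10-cycle baseline. Cells were inducible force-coupled HEK293 TREx D1, plated overnight at 30 C and loaded with no-wash calcium dye.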
TRHR ag – agonists of human TRH receptor; activation, % at 2 µM; TRHR cells, calcium flux fluo-8, FDSS agonist mode; AID 493084; 360,000 tested, 0.18% active; P34981; further: 0% is about no effect
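TRHR-expressing cells loaded with fluo-8 calcium dye; 23 nL library compound pin-transferred, kinetic FDSS fluorescence (Ex 480/Em 530) recorded about 180 s for agonist-induced calcium release, before a 10 nM TRH EC20 addition for potentiator mode.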
D1 potentiator – human D1 dopamine receptor positive modulation; P21728; HEK293 TREx D1 cells, calcium flux, dopamine EC20 potentiation; potentiation, % at 10 µM; 360,000 tested, 0.036% active; AID 504651; in the data active means potentiation above about 30%; further: 0% is about no effect
* hit, by the source's call; / = not tested or not shown. A selection: hits, their analogues and other compounds. The true share with any hit is near 4.6%. Unless noted, no stated cut-off is given here; in the data, active means activation above about 30%; inactive means the rest.

SMILES | TRHR enhancer | D1 antag | D1 ag | TRHR ag | D1 potentiator
CCOC(=O)N1CCC(NS(=O)(=O)c2ccccc2)CC1 | -1 | 7 | 7 | -1 | -3
CC(C)c1ccc(S(=O)(=O)c2cnc(SCC(=O)Nc3cccc(C(F)(F)F)c3)nc2N)cc1 | 6 | -3 | 4 | 1 | -2
CN=c1scc(-c2cccs2)n1/N=C/c1ccc(O)c(O)c1O | 24 | -89* | 1 | 0 | -11
COc1ccccc1CNC(=O)CN1C(=O)NC2(CCCc3ccccc32)C1=O (stereo unspecified) | -6 | -38* | 2 | 0 | -11
CC(C)c1ccc(S(=O)(=O)/N=C2\C=C(NS(=O)(=O)c3ccccc3)C(=O)c3ccccc32)cc1 | 21 | -19 | 2 | -1 | -6
Cc1cn2c(=O)cc(COC(=O)c3cccc(NC(=O)c4ccccc4C)c3)nc2s1 | -1 | -59* | 3 | -1 | -1
CCc1ccc(NC(=O)c2sc3nc(C)cc(C)c3c2NC(=O)c2ccccc2OC)cc1 | 40* | 0 | 0 | 0 | -2
Cc1ccc(NC(=O)C[n+]2ccn(C3=C([O-])c4ccccc4C3=O)c2)cc1 | 4 | -41* | 2 | 0 | -5
COc1cc(CNCCc2c[nH]c3ccccc23)cc(Cl)c1OCC(N)=O | 2 | -31* | 12 | 3 | -2
CCc1ccc2nc3n[nH]c(N)c3cc2c1 | 6 | -9 | 2 | -1 | 1
COC(=O)c1ccccc1NC(=O)Cn1c(=O)n(CCC(=O)NCc2ccccc2OC)c(=O)c2ccccc21 | 8 | -1 | -1 | -2 | 0
COc1ccc(Nc2cc(C)nc(-n3nc(C)cc3C)n2)cc1Cl | -4 | -34* | 4 | 0 | 0
COc1ccnc(Oc2ccccc2)c1C#N | -6 | 5 | 1 | -1 | -3
NS(=O)(=O)c1ccc(CCNC(=O)c2ccc3ccccc3n2)cc1 | -5 | -31* | 2 | 0 | -10
COc1cc2ccccc2cc1C(=O)N1CCN(c2nc3c(F)cc(F)cc3s2)CC1 | 1 | / | -1 | 0 | 3
Cc1nc(C)c(-c2csc(Nc3ccc(F)cc3)n2)s1 | 2 | -38* | 0 | 1 | -6
COc1ccc(C(CNC(=O)c2nn(-c3ccccc3)c(=O)c3ccccc23)N2CCOCC2)cc1 (stereo unspecified) | 32* | -4 | 5 | 0 | -8
CCCOc1ccccc1C1CC(=O)NC2=C1C(=O)CCC2 (stereo unspecified) | 5 | 5 | 14 | 2 | -4
Cc1ccc(NC(=O)Cc2coc3ccc(C(C)C)cc23)cc1Cl | 3 | -2 | 38* | -1 | 0
COc1ccc2c(c1)CC(C(=O)Nc1ccc(Br)c(C)c1)CO2 (stereo unspecified) | -5 | 8 | 2 | 1 | -1
Cc1cc2c(s1)c1cnn(Cc3cc(C(F)(F)F)cc(Cl)c3F)c(=O)c1n2C | 6 | -35* | 6 | 2 | -5
COc1ccc(C2C(C#N)=C(N)Oc3cc(C)n(Cc4ccncc4)c(=O)c32)cc1 (stereo unspecified) | 5 | -35* | 0 | 0 | -2
COc1ccc(C(=O)Nc2n[nH]c(-c3ccncc3)n2)cc1 | 1 | -47* | 4 | 0 | -3
CN(c1ccccc1)S(=O)(=O)c1cccc(NC(=O)CCNC(=O)c2ccccc2)c1 | -2 | -43* | 0 | 2 | -10
Cc1[nH]n(-c2ccccc2)c(=O)c1N=Nc1cccc(C(=O)O)c1 | 1 | -37* | 1 | 1 | 3
SMILES | TRHR enhancer | D1 antag | D1 ag | TRHR ag | D1 potentiator
Cc1ccc(CNS(=O)(=O)c2ccc(-c3cnc(C4CC4)o3)cc2)cc1 | 4 | -27 | 9 | 0 | -5
Cc1cc2c(NC(=O)Nc3ccc(C(F)(F)F)cc3)cccc2nn1 | 7 | -27 | 9 | 1 | -4
Cc1cn2c(=O)cc(COC(=O)c3cccc(NC(=O)c4ccccc4Cl)c3)nc2s1 | 0 | 4 | 2 | 0 | 0
CN1CCN(c2ccc(NC(=O)c3ccc(-c4ccccc4F)o3)cc2)CC1 | 9 | -96* | 5 | 1 | -19
CCN(CC(=O)N1CCN(Cc2ccccc2)CC1)S(=O)(=O)c1ccc(C)cc1 | 0 | -8 | 2 | 24 | 5
COc1ccc(OC)c(-c2csc(NC(=O)COC(=O)C3(C)CC3(Cl)Cl)n2)c1 (stereo unspecified) | 3 | -48* | 2 | 0 | -6
Cc1ccc(C)c(Cn2c(=O)n(CCCCC(=O)NCc3ccc4c(c3)OCO4)c(=O)c3ccccc32)c1 | 9 | -6 | 3 | -1 | 0
COCCOC1CCN(C(=O)c2cc(COc3ccc(-n4cncn4)cc3)on2)CC1 | 14 | -4 | 5 | 0 | 2
Fc1ccc(-c2onc3ccc(C4OCCO4)cc23)cc1 | -1 | -56* | 0 | 0 | -1
CCCCC(CC)C(=O)NCCc1ccc(S(N)(=O)=O)cc1 (stereo unspecified) | 12 | -4 | 1 | -1 | -3
O=C(NCCO)c1cccc(Nc2nc(-c3ccccc3)c3cc(Cl)ccc3n2)c1 | 31* | -24 | 0 | 0 | 4
CCOC(=O)C1CCN(C(=O)Cn2nc(CC)n3c(cc4sccc43)c2=O)CC1 | 30* | -1 | 1 | 0 | -4
CNc1ccccc(-c2ccc3ccccc3n2)c1=O | 6 | 7 | 22 | 2 | -3
Cc1ccc(C(=O)NCCCN2CCOCC2)cc1S(=O)(=O)N1CCCCC1 | 0 | 2 | 3 | 0 | -6
Cc1ccccc1Nc1cc(C(=O)NCC2CCCO2)c2ccccc2n1 (stereo unspecified) | 6 | -9 | 2 | 0 | 2
COc1ccc(CNC(=O)c2ccc3c(c2)NC(=O)C(C)S3)cc1 (stereo unspecified) | 36* | -13 | 0 | 0 | -1
CCCOc1ccc(/C=C2\SC(=S)N(CC3CCCO3)C2=O)cc1 (stereo unspecified) | -4 | 1 | 8 | 1 | -3
CNCc1cc(Br)c(OCC(=O)Nc2ccccc2OC)c(OC)c1 | 4 | 3 | 14 | 2 | -4
N#Cc1c(NC(=O)C2CCCO2)sc2c1CCCCCC2 (stereo unspecified) | 0 | -32* | 6 | 1 | 3
Cc1cccc(NC(=O)C(C)N2C(=O)c3ccccc3S2(=O)=O)n1 (stereo unspecified) | 0 | 2 | 2 | 0 | 1
O=C(Nc1nnc(S(=O)(=O)N2CCCCC2)s1)c1ccc(F)cc1 | 19 | -12 | 20 | 0 | 1
COc1ccc(CNCCC(c2ccccc2)c2ccc3c(c2)OCO3)cc1 (stereo unspecified) | -1 | -16 | 133* | 3 | 3
O=C(CN1CCC(O)(c2ccc3c(c2)OCO3)CC1)N1CCOCC1 | 15 | 1 | 4 | 0 | -6
O=C(c1ccc(-c2cccc(C(F)(F)F)c2)o1)N1CCCCCCC1 | 2 | -40* | 0 | -1 | 1
CCCCN1CCc2c([nH]c3ccccc23)C1=O | 1 | -5 | 1 | 0 | 0
Cc1ccc2oc(C(=O)NCC(c3ccc(Cl)cc3)N3CCOCC3)c(C)c2c1 (stereo unspecified) | 2 | 3 | 0 | 0 | -1
Cc1cc(C)cc(N(CC(=O)NC2CCCC2)C(=O)CCC(=O)Nc2nc(C)cs2)c1 | 23 | -19 | 58* | 0 | -9
Cc1cc(N2CCN(C)CC2)nc2ccc(NC(=O)c3ccc(C(C)(C)C)cc3)cc12 | 13 | -75* | 20 | 0 | 0
CCOc1ccccc1NS(=O)(=O)c1ccc2[nH]c(=O)[nH]c2c1 | -10 | 3 | 0 | 0 | -1
COc1cc(CNC2CCCC2)cc(Cl)c1OCc1ccccc1F | -14 | -58* | 157* | 0 | 13
